Measurements taken from ChEMBL document CHEMBL4808148, “HDAC6 screening dataset using tau-based substrate in an enzymatic assay yields selective inhibitors and activators” (2021).
Hit rate of the full screen: of about 5,600 compounds, about 390 (7%) showed an effect of 50% or more. Only a selection was taken, and strong results are over-represented in it overall.

What was measured:
[1] = target: T1, Protein deacetylase HDAC6 (Homo sapiens) (UniProt Q9UBN7); conditions: at 10 µM
T1 sequence (whole entry): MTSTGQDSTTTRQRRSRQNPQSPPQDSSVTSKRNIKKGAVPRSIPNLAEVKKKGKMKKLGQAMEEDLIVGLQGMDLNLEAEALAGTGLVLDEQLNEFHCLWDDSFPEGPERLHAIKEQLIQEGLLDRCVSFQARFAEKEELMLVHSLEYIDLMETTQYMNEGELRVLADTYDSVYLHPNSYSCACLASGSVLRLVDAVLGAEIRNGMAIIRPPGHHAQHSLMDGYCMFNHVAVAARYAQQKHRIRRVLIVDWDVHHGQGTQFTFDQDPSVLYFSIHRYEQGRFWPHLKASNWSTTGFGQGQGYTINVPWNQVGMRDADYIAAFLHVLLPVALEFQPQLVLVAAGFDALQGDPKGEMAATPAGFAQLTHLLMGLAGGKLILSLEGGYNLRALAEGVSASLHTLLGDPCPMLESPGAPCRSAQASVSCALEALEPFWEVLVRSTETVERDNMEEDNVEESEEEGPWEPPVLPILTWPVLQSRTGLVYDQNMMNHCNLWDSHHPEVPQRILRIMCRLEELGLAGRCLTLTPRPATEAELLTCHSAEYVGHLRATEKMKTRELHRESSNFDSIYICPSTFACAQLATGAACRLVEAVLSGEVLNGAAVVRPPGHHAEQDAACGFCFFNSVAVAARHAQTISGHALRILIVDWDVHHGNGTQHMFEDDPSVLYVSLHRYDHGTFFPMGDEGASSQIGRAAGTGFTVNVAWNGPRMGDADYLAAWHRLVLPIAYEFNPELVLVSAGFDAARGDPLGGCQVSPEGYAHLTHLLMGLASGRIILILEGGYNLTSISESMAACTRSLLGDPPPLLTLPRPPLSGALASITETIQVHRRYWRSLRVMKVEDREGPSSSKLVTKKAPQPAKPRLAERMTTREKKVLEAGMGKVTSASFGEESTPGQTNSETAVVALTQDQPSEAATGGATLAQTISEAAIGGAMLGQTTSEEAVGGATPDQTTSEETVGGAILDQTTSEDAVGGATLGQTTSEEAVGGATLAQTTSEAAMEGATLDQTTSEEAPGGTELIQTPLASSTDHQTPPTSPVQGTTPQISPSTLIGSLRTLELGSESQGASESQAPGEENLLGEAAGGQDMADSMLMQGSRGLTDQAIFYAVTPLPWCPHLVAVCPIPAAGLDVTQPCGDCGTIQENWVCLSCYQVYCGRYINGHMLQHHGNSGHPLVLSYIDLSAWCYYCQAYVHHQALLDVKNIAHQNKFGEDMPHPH

[2] = target: Protein deacetylase HDAC6 (Homo sapiens) (UniProt Q9UBN7); conditions: at 10 µM; remark: listed apart in the source

Compound | inhibition [1] | inhibition [2]
CC(C)=CCC[C@](C)(O)[C@@H]1CC=C(C)CC1 | 18.6% | –
COc1ccc(Nc2nccc(NCCO)n2)cc1 | 37.2% | –
NC(=O)c1cccc(-c2cc(Nc3ccc(OC(F)(F)F)cc3)ncn2)c1 | -8.36% | –
COc1cc2c(cc1OC)-c1cc3nc4ccccc4nc3n1C(C)(C)C2 | 19.3% | –
AUROTHIOGLUCOSE, CHEMBL1697725 | – | 8.56%
VERTEPORFIN, CHEMBL5314346 | – | 22.2%
O=C(O)Cc1cccc2c(=O)cc(-c3ccccc3)oc12 | 23.3% | –
Nc1nccc2c1ncn2[C@@H]1O[C@H](CO)C(O)C1O (stereo partly specified) | 11% | –
CC(CNS(=O)(=O)C(C)C)c1ccc(-c2ccc(C#N)cc2)cc1 (stereo unspecified) | 23.9% | –
O=C1Nc2ccccc2/C1=C1/Nc2ccccc2/C1=N\O | 100% | –
C[C@H](NC[C@H](O)CP(=O)(O)Cc1ccccc1)c1ccc(Cl)c(Cl)c1 | -2.08% | –
C=CCNC(=O)c1cc([N+](=O)[O-])cc2c(=O)[nH]c(Nc3ccc(Cl)c(Cl)c3)nc12 | 17.8% | –
COc1ccc2cc(C(C)C(=O)Oc3ccc(C(N)=S)cc3)ccc2c1 (stereo unspecified) | 29% | –
CCC(=O)OCC(=O)C1(OC(=O)CC)C(C)CC2C3CCC4=CC(=O)C=CC4(C)C3(Cl)C(O)CC21C (stereo unspecified) | 5.48% | –
O=C1Cc2c([nH]c3ccc(Br)cc23)-c2ccccc2N1 | 89.3% | –
CCOc1ccccc1C(N)=O | 18.7% | –
COc1ccc2nc3[nH]nc(C)c3c(NCCOCCO)c2c1 | 0.89% | –
C#C[C@]1(O)CC[C@H]2[C@@H]3CCC4=CC(=O)CC[C@@H]4[C@H]3CC[C@@]21CC | -8.51% | –
Cc1cc(O)c2c(c1)C(=O)c1cccc(O)c1C2=O | 82.4% | –
COc1cccc(OC)c1OCCNCC1COc2ccccc2O1 (stereo unspecified) | -6.9% | –
Oc1cc(O)c2c(c1)O[C@H](c1ccc(O)c(O)c1)[C@H](O)[C@H]2c1c(O)cc(O)c2c1O[C@H](c1ccc(O)c(O)c1)[C@H](O)C2 | 11% | –
O=C1c2cccc(O)c2C(=O)c2c(O)cccc21 | 55.5% | –

Compound | inhibition [1] | inhibition [2]
COc1ccc(-c2ccc(=N)n(CCCC(=O)O)n2)cc1 | 8.71% | –
CC(C)Oc1ccc2c(=O)c(-c3ccccc3)coc2c1 | 95.2% | –
COc1cccc([C@H](O)C2CCN(CCc3ccc(F)cc3)CC2)c1OC | -1.53% | –
O=C(Nc1cccc2c(=O)cc(-c3nnn[nH]3)oc12)c1ccc(OCCCCc2ccccc2)cc1 | 9.45% | –
COc1ccc(C(=O)NCc2ccc(OCCN(C)C)cc2)cc1OC | 1.13% | –
O=C(COc1ccc(Cl)cc1)N1CCN(Cc2ccc3c(c2)OCO3)CC1 | 6.09% | –
COc1ccc(N(C)c2nc(C)nc3ccccc23)cc1 | -1.78% | –
C=CC(=O)Nc1cccc(Oc2nc(Nc3ccc(N4CCN(C)CC4)cc3)nc3ccsc23)c1 | 14.3% | –
CC(=O)N[C@@H](CSC/C=C(\C)CC/C=C(\C)CCC=C(C)C)C(=O)O | 19.5% | –
O=c1c2ccccc2oc2ccccc12 | 92.3% | –
CC(=O)N(O)C/C=C/c1cccc(Oc2ccccc2)c1 | 9.26% | –
COc1ccc2c(c1)N(C[C@H](C)CN(C)C)c1ccccc1S2 | 14.6% | –
COCC(O)Cn1ccnc1[N+](=O)[O-] (stereo unspecified) | 2.38% | –
CCN1CCN(Cc2ccc(Nc3ncc(F)c(-c4cc(F)c5nc(C)n(C(C)C)c5c4)n3)nc2)CC1 | -7.99% | –
CC(O)(C(=O)Nc1ccc(S(=O)(=O)c2ccccc2)cc1)C(F)(F)F (stereo unspecified) | 8.38% | –
COc1cc2c(cc1OC)CN(CCc1ccc(NC(=O)c3cccc4c(=O)c5cccc(OC)c5[nH]c34)cc1)CC2 | 59.7% | –
Cc1cccc(/C=N/Nc2cc(N3CCOCC3)nc(OCCc3ccccn3)n2)c1 | 1.14% | –
CC1(C)CN2C(CS/C(=N\C3CCCCC3)NC3CCCCC3)=CSC2=N1 | 12.2% | –
CC(=O)C(=Cc1cc(O)c(O)c([N+](=O)[O-])c1)C(C)=O | 13.4% | –
CCc1cc(C(C)=O)c(O)cc1OCCCCCC(C)(C)c1nn[nH]n1 | 8.67% | –
COC(=O)Nc1nc2cc(C(=O)c3ccccc3)ccc2[nH]1 | -5.79% | –
Cc1cc(-c2nc(C(=O)Nc3cn(C4CCOCC4)nc3C(N)=O)co2)ccn1 | 22.8% | –

Compound | inhibition [1] | inhibition [2]
COc1cc(NS(C)(=O)=O)ccc1Nc1c2ccccc2nc2ccccc12 | 76.6% | –
CCCCC1=NC2(CCCC2)C(=O)N1Cc1ccc(-c2ccccc2-c2nnn[nH]2)cc1 | -8.81% | –
O=C(/C=C/c1ccc2c(c1)OCO2)N1CCCCC1 | 97.2% | –
CC(=O)Oc1ccccc1C(=O)Oc1cccc(CO[N+](=O)[O-])c1 | 48.1% | –
O=C(Nc1ccc(C(=O)O)c(O)c1)c1ccccc1 | 68.6% | –
Cc1ccc(-c2cn3c4c(sc3n2)CCCC4)cc1 | 98% | –
CC(C)[C@@H](C)/C=C/[C@@H](C)[C@H]1CC[C@H]2/C(=C/C=C3\C[C@@H](O)CC[C@@H]3C)CCC[C@]12C | 11.8% | –
Cc1c(C2CCN(CCc3ccccc3)CC2)noc1-c1ccc(Cl)cc1 | 5.51% | –
NC(Cc1ccc(Cl)cc1)C(=O)O (racemic) | 19.5% | –
O=C(CCCCCCC(=O)NO)NO | 99.2% | –
CCCCc1ccc(NS(=O)(=O)c2ccc(F)cc2)cc1 | 18.6% | –
O=C(NCCCCCCNC(=O)ON=C1CCCCC1)ON=C1CCCCC1 | 40.7% | –
COc1ccc(COc2ccc(CC#N)cc2)cc1 | 28.5% | –
CN(C)CCN(Cc1cccs1)c1ccccn1 | 11.5% | –
COc1cc(O)c2c(c1)C(=O)c1cc(C)cc(O)c1C2=O | 24.3% | –
CCCCCCCCCCCCCCCCCCO | 10.8% | –
O=C(OC(C(F)(F)F)C(F)(F)F)N1CCN(Cc2cccc(Oc3ccccc3)c2)CC1 | -8.39% | –
CN(C)C(=N)NCCC[C@H](N)C(=O)O | 23.2% | –
CCc1cn([C@H]2C[C@H](O)[C@@H](CO)O2)c(=O)[nH]c1=O | -6.76% | –
CC(CN(C)C)CN1c2ccccc2Sc2ccccc21 (stereo unspecified) | 30.9% | –
CCCc1ncc(C[n+]2ccccc2C)c(N)n1 | -5.17% | –
O=C(/C=C/c1ccc(O)cc1)c1ccc(O)cc1O | 98.6% | –
